# PTHR1 agonist: agonists of human PTHR1 parathyroid hormone receptor; Q03431; HEK293 GP2 PTHR1 cells, GloSensor cAMP luminescence, 1 h; Potency, µM (titrated, usually from 115 µM), without a hit: at the highest dose activation, hits mostly activators; hit rate 0.075% among 410,000; note: potency is the fitted concentration of half-maximal effect; nearly all actives have a fitted effect of over 55% in size
#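 HEK-293-derived GP2 cells expressing PTHR1 and a GloSensor cAMP reporter, 3,000/well, plated overnight, given luciferin plus IBMX (each 0.5 mM as added) for 1 h at 37 °C, then compound for 1 h at 37 °C. Luminescence was read after 15 min at room temperature.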
# BRCA1 expr up: BRCA1 expression activation; AID 624202; hit rate 1.1% among 380,000; Potency, µM (doses to about 46.1 µM), without a hit: top-dose activation, usual class: activators; MCF7-BRCA1-FFLuc reporter, luminescence, 48 h; response scale: scaled: vehicle 0%, 10 µM genistein 100%; note: potency is the fitted concentration of half-maximal effect; nearly all actives have a fitted effect of over 80% in size
#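 First, MCF7-BRCA1-FFLuc cells (2000/well) attach for 2 h; next, compounds are pin-added and incubated 48 h at 37 °C; finally, luciferase reagent is added and luminescence read after 15 min.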
# D3 ag: D3 dopamine receptor (human) agonism | P35462 | D3R DiscoveRx beta-arrestin cells, luminescence, 90 min | max activation, % | hit rate 0.58% among 410,000; in the data active = max activation above about 30%; note: 0% is about no effect
#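 Cells at 1500/well, incubated overnight, then treated with pinned compounds (dopamine as control) for 90 min at 37 degrees C. DiscoveRx reagent added for 30 - 60 minutes at room temperature; luminescence read.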
# DRD3 antagonist: D3 dopamine receptor (human) antagonism | D3R cells, DiscoveRx beta-arrestin luminescence, antagonist mode; active compounds read low | hit rate 2.5% among 360,000 | max response, negative = inhibition, %; in the data active = max response below about -50%; inconclusive = no clear call, values can overlap the other calls; note: % is set by controls: 0 for no effect and ±100 for the full control effect
#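 Cells plated overnight at 1500 cells/well, then exposed to library compounds with dopamine controls for 90 minutes at 37 degrees C. DiscoveRx reagent added for 30–60 minutes at room temperature; luminescence read, quantitative HTS format.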
# RGS4 inh: blocks human RGS4-accelerated GTP hydrolysis. P49798. Transcreener GDP fluorescence polarization, RGS4-accelerated GTP hydrolysis. Potency, µM (doses to about 114 µM), for the others: at the highest dose activity change, negative = inhibition, hits mostly inhibitors. hit rate 0.039% among 390,000. AID 504845; note: potency is the fitted concentration of half-maximal effect; % is set by controls: 0 for no effect and ±100 for the full control effect; nearly all actives have a fitted effect of over 75% in size
# Target sequence (P49798 whole entry, looked up): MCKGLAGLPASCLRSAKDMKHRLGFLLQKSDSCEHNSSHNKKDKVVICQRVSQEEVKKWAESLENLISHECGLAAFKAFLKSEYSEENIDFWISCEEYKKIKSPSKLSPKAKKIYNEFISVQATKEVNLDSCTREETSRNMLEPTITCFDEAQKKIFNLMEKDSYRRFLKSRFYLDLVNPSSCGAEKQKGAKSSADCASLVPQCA
#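 MLSMR compounds (23 nl, pin-transferred) preincubated 10 min at room temperature with a 500nM (2x) first reagent, then RGS4 at 900nM (2x) plus Transcreener GDP mix added; fluorescence polarization (620/688 nm) read before and after 90 min at 30 °C.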
# B2AR arrestin: agonists driving beta-arrestin recruitment to human beta2-adrenergic receptor; P07550; hit rate 0.02% among 330,000; Potency, µM (series often up to 46.1 µM), for the others: at the top dose activation, most hits filed as activators; AID 492947; beta-arrestin recruitment to beta2AR, cell-based reporter;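 note: potency is the fitted concentration of half-maximal effect; 0% = DMSO controls and full agonism = EC100 isoproterenol or metaproterenol; nearly all actives have a fitted effect of over 65% in size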
# Target sequence (P07550 whole entry, looked up): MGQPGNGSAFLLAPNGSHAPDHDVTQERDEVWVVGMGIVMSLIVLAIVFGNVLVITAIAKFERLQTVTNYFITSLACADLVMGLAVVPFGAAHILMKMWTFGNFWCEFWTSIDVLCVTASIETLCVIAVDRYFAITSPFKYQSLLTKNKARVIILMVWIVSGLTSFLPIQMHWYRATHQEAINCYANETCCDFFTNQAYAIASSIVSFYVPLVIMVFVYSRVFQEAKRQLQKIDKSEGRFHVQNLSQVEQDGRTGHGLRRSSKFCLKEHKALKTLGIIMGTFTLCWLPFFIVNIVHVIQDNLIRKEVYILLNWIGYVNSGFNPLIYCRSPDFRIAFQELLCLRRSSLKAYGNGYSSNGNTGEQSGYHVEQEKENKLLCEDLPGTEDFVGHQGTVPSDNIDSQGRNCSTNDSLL
# The depositor's hits bear a star; i = inactive; u = inconclusive; x = not tested or not shown; [ ] = dose if it differs, or a comment. In the library only some 3.7% were active in any assay of this set; here they are far more common. Unless noted, calls come from the whole dose curve; as a rule, active = well fitted curve in the direction sought with a large enough effect; inconclusive = small, poorly fitted or top-dose-only effect, or another doubt; inactive = no such curve, though single readings can be large; an effect the other way counts as inactive or inconclusive.
SMILES,PTHR1 agonist,BRCA1 expr up,D3 ag,DRD3 antagonist,RGS4 inh,B2AR arrestin
O=C(Nc1cccc(-c2nnc(-c3ccccc3)o2)c1)C1CC1,-15%,8.9µM*,-1,8,-23%,0%
O=C(Cn1cc(C(=O)C2CC2)c2ccccc21)NCc1ccccc1,-15%[57.5 µM],13µM*,5,38,-2%,5%
Cc1cccc2cc(C(c3nnnn3Cc3ccc4c(c3)OCO4)N3CCCC3)c(=O)[nH]c12 (stereo unspecified),i,-19%,12,-51*,-50%,-1%
C=CCN=c1scc(-c2ccc3c(c2)NC(=O)CO3)n1/N=C(\C)c1ccccn1,-28%,-89%,-16,-53*,-17%,0%
CCOc1cc(CNC(=O)c2cc(-c3ccccc3)n[nH]2)cc(OCC)c1OCC,i,x,6,x,-1%,x
O=C(N/N=C/c1cc2c(cc1Br)OCO2)c1ccccn1,-4%,7.9µM*,-18,-5,-14%,0%
Cc1cc(N2CCN(C)CC2)nc2ccc(NC(=O)CCC(=O)NCCC3=CCCCC3)cc12,i,-10%,-50,-53*,-2%,x
Nc1[nH]n(-c2ccccc2)c(=O)c1N=Nc1ccccc1,0%,u,-12,-13,12%,0%
CCOC(=O)C1=NN(c2ccc(Cl)cc2)C(=O)C1,-37%,4µM*,-7,-25,19%,0%
CC1CCCC(NC(=O)/C=C/c2c(F)cccc2Cl)C1C (stereo unspecified),-5%,11µM*,-6,-19,-10%,x
CC1=C(C(=O)OC2CCCCC2)C(c2ccc(C)o2)C2=C(CCCC2=O)N1 (stereo unspecified),-29%[57.5 µM],-22%,1,-50*,0%,-1%
CCN1CCN(C(=O)c2ccc3c(c2)N(Cc2ccccc2)C(=O)c2ccccc2S3=O)CC1 (stereo unspecified),-12%,-29%,-13,-56*,1%,0%
COc1ccc(C(=O)N2CCC(C(=O)O)CC2)c2ccccc12,-9%,11%,-7,-30,14%,0%
CCOc1ccc(N=NC2C(=O)N(C(N)=S)N=C2C)cc1 (stereo unspecified),-1%,u,1,3,-16%,0%
COc1ccccc1NC(=O)c1nnn(Cc2ccccc2)c1NC(C)=O,i,-11%,-6,-70*,29%,0%
O=C(O)c1ccc(-c2nn3c(=O)cc(N4CCNCC4)nc3s2)cc1,-10%,13%,x,x,x,x
COc1ccc2oc(C(=O)OCC(=O)N3CCCC3=O)c(C)c2c1,-14%,11%,-6,-1,-15%,0%
Cc1ccc(C(=O)Oc2oc(-c3ccco3)nc2C=Nc2ccc(Cl)cc2)cc1,-43%,2µM*,-2,0,-48%,-1%
COc1ccc(-c2noc(CCC(=O)N3CCN(c4ccccc4C(F)(F)F)CC3)n2)cc1,-45%,6%,31*,117,4%,0%
CCCOc1ccc(-c2csc(N)n2)cc1[N+](=O)[O-],-2%,7.9µM*,-9,27,7%,0%
COc1cccc(C(=O)NC2CC3CCCC(C2)N3Cc2ccc(F)cc2)c1 (stereo unspecified),-23%,-1%,-12,-107*,x,x
Cc1ccc2c(c1)C(CCN)C(=O)N2Cc1ccccc1 (stereo unspecified),i,0%,-30,-106*,3%,0%
CC(C)Nc1nc(NCCOc2ccccc2Cl)c2sc(-c3ccccc3)cc2n1,-4%,-62%,-10,u,x,x
CCC(C)NCCOCCOc1ccc(C)cc1Br (stereo unspecified),i,-6%,-13,-70*,20%,0%
CN(Cc1ccccc1)c1cc(Cl)nc(N)n1,u,7%,38*,-10,21%,0%
SMILES,PTHR1 agonist,BRCA1 expr up,D3 ag,DRD3 antagonist,RGS4 inh,B2AR arrestin
CCc1ccc(NC(=O)c2ccccc2Br)cc1,-17%,3.2µM*,-1,-5,15%,0%
O=C(NCCc1c[nH]c2ccccc12)c1ccccc1,-45%,13µM*,-1,1,1%,0%
COc1ccc(-c2nc3cc(NC(=O)Cc4ccc(Cl)cc4)ccc3o2)cc1OC,-5%,x,-4,x,-37%,x
O=c1c(N=Nc2ccccc2)c[nH]n1-c1ccccc1,-48%,u,-19,-62*,x,x
O=C(Nc1ccc(Cl)cc1)C1C2CCCCC21 (stereo unspecified),0%,2.2µM*,0,0,-13%,0%
CCN(C(=O)COC(=O)c1[nH]c(=O)[nH]c(=O)c1N)c1ccccc1,i,19%,-6,7,11%,0%
COc1cccc(CN2CCCN(S(=O)(=O)c3ccc(Br)cc3)CC2)c1,-61%,3%,0,-57*,-12%,0%
Cc1ccc(NC(=O)NCc2ccccn2)cc1Cl,-6%,34%,-4,-17,-18%,0%
Cn1cnnc1SCc1ccc(C(=O)N/N=C(\CCC(=O)O)c2ccc(C(C)(C)C)cc2)cc1,-2%,-10%,2,-54*,0%,-2%
CC(C)(C)c1ccc(OCCCC(=O)Nc2nnc(C3CC3)s2)cc1,i,55%,-1,19,x,x
Cc1cccc(NC(=S)NNC(=O)c2ccc3c(c2)OCO3)c1,-9%,u,-13,-59*,-29%,3%
CC(=O)c1ccc(NC(=O)CN2CCC(C(=O)c3ccc(F)cc3)CC2)cc1,-49%,-12%,-16,u,-10%,0%
COc1ccc(OCC(=O)Nc2nc3ccccc3[nH]2)cc1,-6%[57.5 µM],10µM*,-2,35,-7%,-2%
Oc1c(C(c2ccc(Cl)cc2)N2CCCC2)cc(Cl)c2cccnc12 (stereo unspecified),-17%,-101%,-9,-106*,-49%,0%
COc1ccc(-n2nnnc2C(c2ccnc3ccccc23)N2CCN(C/C=C/c3ccccc3)CC2)cc1 (stereo unspecified),-13%,-31%,-14,-54*,x,x
C=C[C@]1(C)C[C@@H](OC(=O)CSCCN(CC)CC)[C@]2(C)[C@H](C)CC[C@]3(CCC(=O)[C@H]32)[C@@H](C)[C@@H]1O,x,x,-24,x,x,x
O=Cc1ccnc(-c2ccc(OC(=O)c3ccco3)cc2)n1,i,-2%,2,7,-5%,0%
COC(=O)C[C@H]1c2cc(F)cc(F)c2S(=O)(=O)N1C1CCN(Cc2ccccc2)CC1,i,-19%,-66,-69*,-21%,x
O=C(/C=C/c1ccc(OCCCF)cc1)NCc1ccc(Cl)cc1,-6%,0%,4,-70*,-32%,-1%
O=C1NC(=S)NC1=Cc1ccccc1O,-2%,9%,12,1,-11%,x
